Screening data: PubChem, The Scripps Research Institute Molecular Screening Center
proKLK7 act: activators of human kallikrein-7 zymogen; purified proKLK7, EDANS-DABCYL substrate fluorescence; 100% is mature enzyme control, 0% vehicle; activation, % at 7 µM; 370,000 compounds, 0.9% hits; AID 652039;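 active means activation above the mean of all tested compounds plus 3 SD, computed per campaign excluding outliers beyond control limits, cut at about 13% in these data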
Target sequence (P49862 whole entry, looked up): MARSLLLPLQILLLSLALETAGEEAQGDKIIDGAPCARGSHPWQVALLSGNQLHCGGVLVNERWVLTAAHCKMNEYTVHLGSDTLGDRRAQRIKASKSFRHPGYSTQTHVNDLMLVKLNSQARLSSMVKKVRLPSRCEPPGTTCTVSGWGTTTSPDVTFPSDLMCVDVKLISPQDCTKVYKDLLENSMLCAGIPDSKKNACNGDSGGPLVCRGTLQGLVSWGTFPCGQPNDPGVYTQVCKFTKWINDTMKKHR
ADAM10 inh: inhibitors of human ADAM10; recombinant ADAM10, EDANS/DABCYL FRET peptide cleavage, 3 h; inhibition, % at 7 µM; 370,000 compounds, 0.62% hits; AID 720582;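 active means inhibition above a per-campaign cutoff equal to the mean of compounds falling between control-based bounds plus 3 SD, cut at about 20% in these data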;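 further: 0% = DMSO wells while the 100% control is not disclosed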
PLCb3 inh: inhibitors of human phospholipase C beta3; 370,000 compounds, 0.18% hits; Purified PLC-beta3, fluorogenic substrate, fluorescence; inhibition, % at 12.2 µM;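 further: 0% = median of compound wells on plate and 100% = full blocker control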
PLC-gamma1 inh: PLC-gamma1 (human) inhibition, primary screen; AID 720700; P19174; purified PLC-gamma1, fluorogenic substrate, fluorescence; 370,000 compounds, 0.84% hits; inhibition, % at 12.2 µM; in the data active means inhibition above about 9.5%
ADAM17 inh: inhibitors of human ADAM17; recombinant ADAM17, EDANS/DABCYL FRET peptide cleavage; 370,000 compounds, 0.83% hits; P78536; inhibition, % at 6.95 µM;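 active means inhibition above the mean of compounds lying between control limits plus 3 SD, set per campaign, cut at about 8.5% in these data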;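 further: 0% = DMSO-only wells as the low control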
PLCg1 ctr: inhibits human PLC-gamma1 in PLC-beta3 counter-screen | 3,300 compounds, 3.1% hits | inhibition, % at 12.3 µM | shares compounds with PLC-gamma1 inh | purified PLC-gamma1, fluorogenic substrate, fluorescence; in the data active means inhibition above about 9.5%
PLCbeta3 conf: confirmation of human PLC-beta3 inhibitors; shares compounds with PLC-gamma1 inh; purified PLC-beta3, fluorogenic substrate fluorescence; inhibition, % at 12.3 µM; 3,300 compounds, 1% hits; AID 743261
Numbers without * were called inactive; nt = no result given. A selection: hits, their analogues and other compounds. The true share with any hit is near 2.9%. Unless noted, no stated cut-off is given here; in the data, active means inhibition above about 11%; inactive means the rest.

SMILES	proKLK7 act	ADAM10 inh	PLCb3 inh	PLC-gamma1 inh	ADAM17 inh	PLCg1 ctr	PLCbeta3 conf
O=C(Cn1ccc([N+](=O)[O-])n1)Nc1nccs1	0	6	8	9.6*	5	-2	3
CCC(C)NC(=O)CNC(=S)N(Cc1ccccc1)Cc1cccnc1 (stereo not drawn)	0	7	4	9.7*	1	1	2
CCCS(=O)(=O)NC(=O)C1(C)CCN(C(=O)c2cc(C)nn2C(C)(C)C)C1 (stereo not drawn)	1	2	0	9.8*	5	-2	0
COC(=O)Cc1csc(Nc2ccccc2Cl)n1	0	-1	-1	0	-1	nt	nt
O=C(Nc1ccc(S(=O)(=O)N2CCCC2)cc1)c1ccccc1	-1	-7	-5	-3	-5	nt	nt
CC(=O)c1ccc(-c2nnc(CCC(=O)N(C)Cc3c(C)nc4ccccn34)o2)s1	0	-1	-9	-23	-5	nt	nt
COc1ccc(NC(=O)CSc2nnc(-c3cccs3)o2)cc1Cl	-4	-4	2	2	2	nt	nt
C[C@H](CO)N1C[C@H](C)[C@@H](CN(C)C(=O)Nc2ccc3c(c2)OCCO3)OCc2cn(nn2)CCCC1=O	0	-10	-21	-3	-2	nt	nt
CN(CC(O)CN)CC(O)CN1CCCCC1 (stereo not drawn)	0	-4	2	9.6*	2	-4	-2
CCO[C@H]1OC(C(=O)N2CCN(C)CC2)=C[C@@H](c2ccc3c(c2)OCO3)[C@@H]1CCCO	0	3	20*	7	7	-4	1
CCOP(=O)(OCC)C(Nc1cccc(C(F)(F)F)c1)c1ccc(Br)cc1 (stereo not drawn)	0	14	12*	8	9	-8	-9
O=C(Nc1ccc(Cl)cc1)N1CCN(Cc2nc3ccccc3c(=O)[nH]2)CC1	0	1	2	-1	3	nt	nt
O=C(Nc1ccc(Br)cc1)C1CCCN1S(=O)(=O)c1cccs1 (stereo not drawn)	0	1	2	9.8*	3	-6	-4
O=C(NC1CCCCC1)C1c2ccccc2OCC(=O)N1Cc1ccccc1 (stereo not drawn)	0	-2	1	0	-4	nt	nt
CCOC(=O)c1cccc(S(=O)(=O)N2CCCC2)c1	0	9	9	10*	5	-8	-1
COCCCNC(=O)CS(=O)Cc1nc(-c2cccc(OC)c2)oc1C (stereo not drawn)	0	6	4	66*	-1	-4	-2
COc1ccc(C2C(C(=O)NCc3ccccn3)CCC(=O)N2c2cc(OC)c(OC)c(OC)c2)cc1 (stereo not drawn)	0	-2	-1	10*	1	-1	2
COc1ccccc1C(=O)n1ccc2ccc(-c3ccc4ccn(Cc5ccccc5)c4c3)cc21	-25	-221	-180	-113	-41	nt	nt
CC[C@H](CCCc1ccc(OC)cc1)CCC(=O)N(c1ccccc1)c1ccccc1	0	4	3	-2	0	nt	nt
O=C(NC(C(=O)c1ccccc1)n1cnccc1=O)c1ccccc1 (stereo not drawn)	0	2	3	11*	1	-2	3
C[C@H]1[C@@H](OC(=O)NCc2ccc(Cl)c(Cl)c2)CC[C@@]23CCCN2C(=O)CCC[C@@H]13	nt	2	-2	2	-1	nt	nt
O=c1c(Cl)c(Cl)cnn1Cc1ccccc1Cl	-1	0	1	3	1	nt	nt
O=C(c1ccc(NC2=NC3CS(=O)(=O)CC3S2)cc1)N1CCN(Cc2ccccc2)CC1 (stereo not drawn)	2	0	-1	9.8*	0	-7	0
CC(C)(C)c1csc(NC(=O)C2COc3ccccc3O2)n1 (stereo not drawn)	0	0	-4	-2	2	nt	nt
CCCN1CCC(NC(=O)Nc2ccc(OC)c(OC)c2)CC1	0	-7	6	10*	-2	-4	-4
SMILES	proKLK7 act	ADAM10 inh	PLCb3 inh	PLC-gamma1 inh	ADAM17 inh	PLCg1 ctr	PLCbeta3 conf
COc1ccc(OCCCC(=O)NCc2ccco2)cc1	0	0	8	15*	4	-1	4
Cc1ccc(-c2nn(-c3ccccc3)cc2CO)cc1	1	-4	-6	-2	-1	nt	nt
COc1ccc(N2CCN(C(=O)CCc3ccc(S(=O)(=O)NCC(C)C)cc3)CC2)cc1	0	16	2	9.6*	1	0	0
O=C(Cn1nnc(-c2ccccc2NC(=O)C2CC2)n1)NC1CCCCC1	1	-6	3	11*	4	-7	-4
Cc1ccccc1CNC(=O)c1cccc2c1C(=O)N(Cc1cccnc1)C2	0	-13	4	3	-4	nt	nt
Cc1ccc(CS(=O)Cc2ccc(C(=O)N3CCN(c4ccc(F)cc4)CC3)o2)cc1 (stereo not drawn)	0	11	-9	12*	5	-9	-9
Cc1cc(C)cc(N(CCC#N)C(=O)CSc2nc3ccccc3c(=O)[nH]2)c1	0	-18	-3	9.8*	-2	-3	-1
CC(C)(C)c1cc(NC(=O)C2(C)CCN2C(=O)C2(c3ccccc3)CC2)no1 (stereo not drawn)	-1	1	8	3	3	nt	nt
Cc1ccc([C@H](C)NC(=O)C2=C(N)N(S(=O)(=O)c3ccc(C)cc3)C(C(=O)c3ccccc3)C2c2ccccc2Cl)cc1 (stereo partly drawn)	nt	9	2	0	-2	nt	nt
CSc1ccccc1NC(=O)Cn1c(-c2cscn2)nc2ccccc21	-1	10	8	9.8*	0	-7	0
O=C(/C=C/c1ccc(O)c([N+](=O)[O-])c1)c1ccc2ccccc2c1	0	12	-3	5	-1	nt	nt
CCCn1c(N)c(N(CCOC)C(=O)c2ccc([N+](=O)[O-])c(C)c2)c(=O)[nH]c1=O	0	11	-2	9.6*	1	-4	-1
COC(C(=O)NNS(=O)(=O)c1ccc([N+](=O)[O-])cc1)c1ccccc1 (stereo not drawn)	0	14	7	12*	1	-5	-1
O=C(O)CCCn1cc(NC(=O)COc2ccccc2)cn1	-1	-5	-1	11*	6	-1	2
O=C(CN1CCc2ccccc2C1)Nc1ccc(F)cc1F	1	4	-2	10*	3	-6	-3
CO/N=C/c1ccc(N2CCN(C(=O)c3ccc(F)cc3)CC2)c([N+](=O)[O-])c1	1	2	2	0	3	nt	nt
CCOc1ccc(Cc2nc(C)c(CC(=O)N3CCOCC3)c(=O)[nH]2)cc1	0	7	3	11*	4	-5	-3
CCOc1ncccc1C(=O)N=c1sccn1C	0	-14	-2	12*	7	-4	1
O=C(NC1CCCC1)C(c1ccncc1)N(C(=O)c1csnn1)c1ccccc1 (stereo not drawn)	0	-9	-12	0	-5	nt	nt
